The values below come from ChEMBL document CHEMBL2218924, “A broad activity screen in support of a chemogenomic map for kinase signalling research and drug discovery” (Biochem J, 2013).

SMILES strings stand for the structures.

Experiment [1] concerns the target T1, Mitogen-activated protein kinase 12 (Homo sapiens) (UniProt P53778).
T1 sequence (whole entry): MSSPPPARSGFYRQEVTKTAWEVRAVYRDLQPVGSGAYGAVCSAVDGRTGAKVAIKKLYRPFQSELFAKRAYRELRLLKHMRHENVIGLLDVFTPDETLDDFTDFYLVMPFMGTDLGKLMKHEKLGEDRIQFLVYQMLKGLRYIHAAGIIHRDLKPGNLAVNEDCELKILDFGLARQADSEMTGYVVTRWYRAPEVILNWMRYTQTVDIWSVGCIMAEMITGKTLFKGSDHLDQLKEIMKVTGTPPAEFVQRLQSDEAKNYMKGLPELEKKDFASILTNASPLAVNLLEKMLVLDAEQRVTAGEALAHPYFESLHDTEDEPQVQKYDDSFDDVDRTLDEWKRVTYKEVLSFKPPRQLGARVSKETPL
The note with it: at 1 µM.

Experiment [2] has as its target T1, Mitogen-activated protein kinase 12 (Homo sapiens). The conditions noted are these: at 10 µM.
Experiment [3] has as its target T2, Tyrosine-protein kinase receptor TYRO3 (Homo sapiens) (UniProt Q06418).
T2 sequence (whole entry): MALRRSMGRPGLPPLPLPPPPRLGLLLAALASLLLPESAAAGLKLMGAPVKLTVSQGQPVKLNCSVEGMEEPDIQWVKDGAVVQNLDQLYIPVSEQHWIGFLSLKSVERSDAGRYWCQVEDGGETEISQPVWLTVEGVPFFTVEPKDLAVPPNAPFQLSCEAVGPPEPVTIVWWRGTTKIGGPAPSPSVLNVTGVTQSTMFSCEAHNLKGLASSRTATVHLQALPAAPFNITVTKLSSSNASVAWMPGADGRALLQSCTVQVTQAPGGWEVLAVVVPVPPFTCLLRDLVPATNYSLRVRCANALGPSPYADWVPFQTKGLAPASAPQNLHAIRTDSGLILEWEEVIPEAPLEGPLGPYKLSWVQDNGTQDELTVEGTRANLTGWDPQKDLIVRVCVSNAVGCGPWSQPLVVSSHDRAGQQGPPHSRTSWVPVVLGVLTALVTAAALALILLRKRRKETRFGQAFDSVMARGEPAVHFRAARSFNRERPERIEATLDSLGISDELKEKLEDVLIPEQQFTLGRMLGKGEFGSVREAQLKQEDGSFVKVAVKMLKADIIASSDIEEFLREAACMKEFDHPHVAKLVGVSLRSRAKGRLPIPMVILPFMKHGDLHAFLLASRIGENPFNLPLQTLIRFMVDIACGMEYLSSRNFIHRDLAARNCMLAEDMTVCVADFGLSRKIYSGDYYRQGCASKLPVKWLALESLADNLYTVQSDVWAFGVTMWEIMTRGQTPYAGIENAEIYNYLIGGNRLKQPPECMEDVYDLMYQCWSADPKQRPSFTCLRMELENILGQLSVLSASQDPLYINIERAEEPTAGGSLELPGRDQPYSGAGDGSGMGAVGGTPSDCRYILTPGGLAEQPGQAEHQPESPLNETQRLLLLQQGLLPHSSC
The note with it: at 1 µM.

Experiment [4] concerns the target T2, Tyrosine-protein kinase receptor TYRO3 (Homo sapiens). The note with it: at 10 µM.
The target in experiment [5] is Ribosomal protein S6 kinase alpha-1 (Homo sapiens) (UniProt Q15418). The note with it: at 10 µM.
Experiment [6] deals with Ribosomal protein S6 kinase alpha-3 (Homo sapiens) (UniProt P51812). The conditions noted are these: at 10 µM.
In experiment [7] the target is Ribosomal protein S6 kinase alpha-2 (Homo sapiens) (UniProt Q15349). The note with it: at 10 µM.
In experiment [8] the target is T3, Serine/threonine-protein kinase Sgk1 (Homo sapiens) (UniProt O00141).
T3 sequence (whole entry): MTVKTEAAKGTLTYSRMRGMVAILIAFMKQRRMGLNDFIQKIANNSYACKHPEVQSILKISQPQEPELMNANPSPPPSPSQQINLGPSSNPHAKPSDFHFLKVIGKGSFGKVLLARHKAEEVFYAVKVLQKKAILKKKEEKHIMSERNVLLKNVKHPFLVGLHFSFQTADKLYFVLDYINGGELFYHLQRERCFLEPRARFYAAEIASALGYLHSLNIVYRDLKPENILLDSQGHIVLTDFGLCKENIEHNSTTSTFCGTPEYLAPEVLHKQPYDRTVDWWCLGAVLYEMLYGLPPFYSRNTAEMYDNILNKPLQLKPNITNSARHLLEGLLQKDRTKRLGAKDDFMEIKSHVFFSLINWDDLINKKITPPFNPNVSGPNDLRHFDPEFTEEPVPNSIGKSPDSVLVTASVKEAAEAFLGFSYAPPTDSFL
The note with it: at 10 µM.

Experiment [9] addresses Mitogen-activated protein kinase 14 (Homo sapiens) (UniProt Q16539). The note with it: at 1 µM.
For experiment [10] the target is unchanged. The conditions noted are these: at 10 µM.
The target in experiment [11] is Mitogen-activated protein kinase 11 (Homo sapiens) (UniProt Q15759). The note with it: at 1 µM.
The target is the same in experiment [12]. The conditions noted are these: at 10 µM.
In experiment [13] the target is Ribosomal protein S6 kinase alpha-3 (Homo sapiens) (UniProt P51812). The conditions noted are these: at 1 µM.
Experiment [14] has as its target Ribosomal protein S6 kinase alpha-2 (Homo sapiens) (UniProt Q15349). The note with it: at 1 µM.
For experiment [15], the target named is Ribosomal protein S6 kinase alpha-6 (Homo sapiens) (UniProt Q9UK32). The note with it: at 1 µM.
The target is the same in experiment [16]. The conditions noted are these: at 10 µM.
Experiment [17] deals with T4, Mitogen-activated protein kinase 13 (Homo sapiens) (UniProt O15264).
T4 sequence (whole entry): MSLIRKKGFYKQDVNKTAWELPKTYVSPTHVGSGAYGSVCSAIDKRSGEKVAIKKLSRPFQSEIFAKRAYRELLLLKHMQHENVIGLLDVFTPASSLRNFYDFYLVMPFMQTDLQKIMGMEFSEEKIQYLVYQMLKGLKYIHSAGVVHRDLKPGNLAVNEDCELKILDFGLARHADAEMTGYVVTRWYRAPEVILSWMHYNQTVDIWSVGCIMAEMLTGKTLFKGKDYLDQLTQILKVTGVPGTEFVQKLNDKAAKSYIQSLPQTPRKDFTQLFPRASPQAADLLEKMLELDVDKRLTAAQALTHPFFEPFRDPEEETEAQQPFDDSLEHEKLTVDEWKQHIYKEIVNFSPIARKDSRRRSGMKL
The conditions noted are these: at 1 µM.

The target of experiment [18] is T3, Serine/threonine-protein kinase Sgk1 (Homo sapiens). The conditions noted are these: at 1 µM.

Sequence of Ribosomal protein S6 kinase alpha-3 (Homo sapiens) (P51812 whole entry): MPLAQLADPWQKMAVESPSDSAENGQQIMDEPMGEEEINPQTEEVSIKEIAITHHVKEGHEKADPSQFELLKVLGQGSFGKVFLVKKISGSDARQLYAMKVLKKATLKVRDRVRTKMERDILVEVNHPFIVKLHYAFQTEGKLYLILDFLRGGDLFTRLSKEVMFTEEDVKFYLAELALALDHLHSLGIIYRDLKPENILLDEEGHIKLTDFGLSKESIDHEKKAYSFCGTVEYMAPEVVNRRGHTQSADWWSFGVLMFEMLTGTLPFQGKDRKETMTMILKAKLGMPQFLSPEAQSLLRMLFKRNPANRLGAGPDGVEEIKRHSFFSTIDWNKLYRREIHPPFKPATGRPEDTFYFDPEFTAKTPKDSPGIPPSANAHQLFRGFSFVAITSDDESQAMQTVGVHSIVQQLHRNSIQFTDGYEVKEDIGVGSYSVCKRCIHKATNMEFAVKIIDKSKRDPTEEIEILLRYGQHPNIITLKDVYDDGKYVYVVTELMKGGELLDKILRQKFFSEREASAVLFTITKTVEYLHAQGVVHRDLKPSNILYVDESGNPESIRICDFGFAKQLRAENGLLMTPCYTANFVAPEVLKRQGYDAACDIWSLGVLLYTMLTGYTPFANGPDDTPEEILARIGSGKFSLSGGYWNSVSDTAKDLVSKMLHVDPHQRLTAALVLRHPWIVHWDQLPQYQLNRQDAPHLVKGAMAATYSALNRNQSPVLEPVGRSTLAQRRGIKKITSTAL
Sequence of Mitogen-activated protein kinase 14 (Homo sapiens) (Q16539 whole entry): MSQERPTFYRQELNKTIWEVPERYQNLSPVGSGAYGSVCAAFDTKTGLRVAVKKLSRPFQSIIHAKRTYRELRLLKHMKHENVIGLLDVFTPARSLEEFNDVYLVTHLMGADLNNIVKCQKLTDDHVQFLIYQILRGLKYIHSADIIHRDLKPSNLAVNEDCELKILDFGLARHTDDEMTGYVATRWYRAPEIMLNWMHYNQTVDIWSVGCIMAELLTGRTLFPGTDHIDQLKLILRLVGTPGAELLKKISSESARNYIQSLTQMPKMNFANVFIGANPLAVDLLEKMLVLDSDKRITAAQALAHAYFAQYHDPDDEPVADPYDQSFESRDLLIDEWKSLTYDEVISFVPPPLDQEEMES
Sequence of Ribosomal protein S6 kinase alpha-2 (Homo sapiens) (Q15349 whole entry): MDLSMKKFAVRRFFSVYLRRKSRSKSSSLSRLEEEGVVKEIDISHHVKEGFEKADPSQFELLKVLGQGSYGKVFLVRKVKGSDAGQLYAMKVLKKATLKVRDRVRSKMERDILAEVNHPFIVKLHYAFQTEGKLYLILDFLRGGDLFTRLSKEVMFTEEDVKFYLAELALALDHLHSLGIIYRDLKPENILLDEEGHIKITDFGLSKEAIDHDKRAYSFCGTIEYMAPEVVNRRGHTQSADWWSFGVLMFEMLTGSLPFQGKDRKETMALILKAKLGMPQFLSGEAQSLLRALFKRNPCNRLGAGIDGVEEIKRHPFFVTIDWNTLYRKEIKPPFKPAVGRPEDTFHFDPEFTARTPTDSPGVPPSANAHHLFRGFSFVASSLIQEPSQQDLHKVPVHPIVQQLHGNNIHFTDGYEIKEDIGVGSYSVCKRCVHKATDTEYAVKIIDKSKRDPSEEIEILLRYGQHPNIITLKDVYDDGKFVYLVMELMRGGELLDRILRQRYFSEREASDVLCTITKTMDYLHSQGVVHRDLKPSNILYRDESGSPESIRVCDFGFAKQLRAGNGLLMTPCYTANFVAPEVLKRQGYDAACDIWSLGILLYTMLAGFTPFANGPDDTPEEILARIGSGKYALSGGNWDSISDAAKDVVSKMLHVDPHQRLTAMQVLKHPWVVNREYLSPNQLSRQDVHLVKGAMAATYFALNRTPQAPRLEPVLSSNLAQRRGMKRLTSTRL
Sequence of Mitogen-activated protein kinase 11 (Homo sapiens) (Q15759 whole entry): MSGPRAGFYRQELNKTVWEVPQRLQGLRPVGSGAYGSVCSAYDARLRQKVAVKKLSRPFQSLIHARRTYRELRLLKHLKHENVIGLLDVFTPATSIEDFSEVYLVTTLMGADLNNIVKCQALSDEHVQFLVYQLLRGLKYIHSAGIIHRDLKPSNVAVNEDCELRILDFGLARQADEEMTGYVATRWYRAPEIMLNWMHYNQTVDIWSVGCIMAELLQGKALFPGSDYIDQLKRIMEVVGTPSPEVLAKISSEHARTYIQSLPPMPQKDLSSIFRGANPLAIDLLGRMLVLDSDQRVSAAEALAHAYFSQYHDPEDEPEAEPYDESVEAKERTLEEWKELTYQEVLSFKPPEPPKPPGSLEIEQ
Sequence of Ribosomal protein S6 kinase alpha-1 (Homo sapiens) (Q15418 whole entry): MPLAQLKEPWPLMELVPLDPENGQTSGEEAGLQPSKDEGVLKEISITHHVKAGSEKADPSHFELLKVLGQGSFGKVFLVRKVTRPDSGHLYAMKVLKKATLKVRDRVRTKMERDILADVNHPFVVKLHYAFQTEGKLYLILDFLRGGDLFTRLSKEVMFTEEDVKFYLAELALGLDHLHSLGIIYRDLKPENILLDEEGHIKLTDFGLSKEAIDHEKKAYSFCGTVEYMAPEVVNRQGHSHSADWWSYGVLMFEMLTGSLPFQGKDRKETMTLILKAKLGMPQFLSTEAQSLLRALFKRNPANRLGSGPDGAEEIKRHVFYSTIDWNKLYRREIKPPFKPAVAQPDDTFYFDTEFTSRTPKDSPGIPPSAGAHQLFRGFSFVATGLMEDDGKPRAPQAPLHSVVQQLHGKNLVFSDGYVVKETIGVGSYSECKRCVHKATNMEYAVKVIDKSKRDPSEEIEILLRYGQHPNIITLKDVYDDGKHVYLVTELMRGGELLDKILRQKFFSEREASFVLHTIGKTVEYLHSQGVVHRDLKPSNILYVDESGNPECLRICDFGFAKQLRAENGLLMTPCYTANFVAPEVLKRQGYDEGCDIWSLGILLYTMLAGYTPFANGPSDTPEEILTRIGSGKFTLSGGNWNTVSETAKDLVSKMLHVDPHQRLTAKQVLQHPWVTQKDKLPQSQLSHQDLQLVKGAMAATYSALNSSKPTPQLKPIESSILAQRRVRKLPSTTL
Sequence of Ribosomal protein S6 kinase alpha-6 (Homo sapiens) (Q9UK32 whole entry): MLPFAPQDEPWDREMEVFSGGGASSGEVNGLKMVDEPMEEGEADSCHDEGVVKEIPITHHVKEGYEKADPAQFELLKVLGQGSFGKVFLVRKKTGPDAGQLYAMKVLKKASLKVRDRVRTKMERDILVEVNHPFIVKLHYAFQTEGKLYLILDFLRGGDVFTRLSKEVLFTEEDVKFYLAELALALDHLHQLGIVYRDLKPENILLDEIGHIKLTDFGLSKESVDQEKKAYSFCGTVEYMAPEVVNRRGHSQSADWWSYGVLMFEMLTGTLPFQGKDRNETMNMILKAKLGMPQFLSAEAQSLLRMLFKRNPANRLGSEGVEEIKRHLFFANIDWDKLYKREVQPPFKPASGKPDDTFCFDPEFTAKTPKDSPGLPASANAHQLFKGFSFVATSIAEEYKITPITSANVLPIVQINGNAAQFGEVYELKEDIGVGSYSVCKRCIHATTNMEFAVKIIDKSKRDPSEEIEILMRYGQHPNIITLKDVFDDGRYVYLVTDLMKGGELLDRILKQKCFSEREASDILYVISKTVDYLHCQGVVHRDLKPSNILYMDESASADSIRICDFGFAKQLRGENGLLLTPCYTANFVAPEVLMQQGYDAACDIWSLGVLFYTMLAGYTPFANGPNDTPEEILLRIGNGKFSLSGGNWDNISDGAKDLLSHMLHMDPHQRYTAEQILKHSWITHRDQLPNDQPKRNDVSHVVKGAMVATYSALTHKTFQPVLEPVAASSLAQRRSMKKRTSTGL

`N#Cc1c(NC(=O)c2cccc3ccccc23)sc2c1CCCC2`: the residual activity in [1] worked out at 96%.
Consider `Cn1cnc2cc3c(Nc4cccc(Br)c4)ncnc3cc21`, for which the residual activity in experiment [1] is 104%; in [2] it was 89%.
Consider `O=C1Nc2ccccc2/C1=C1/Nc2ccccc2/C1=N\OCCC(O)CO` (centres undefined), for which the residual activity in experiment [1] amounted to 95%.
On to `Cc1cc(Nc2nc(-c3ccccc3)nc3ccccc23)n[nH]1`, for which the residual activity in [1] stood at 103%.
The same measure, in the same setting: the figure for `c1ccc(-c2n[nH]cc2-c2ccnc3ccccc23)nc1` is 101%.
In the case of `COc1ccc2c(c[n+](C)c3c4cc5c(cc4ccc23)OCO5)c1OC`, the residual activity was 89% in experiment [3]; 79% in [4]; 92% in experiment [5]; 91% in [6]; 93% in [7]; 94% in experiment [2]. For the same compound, in experiment [8], the residual activity came to 85%.
Take `COc1ccc2c(c1)c(C1=C(c3c[nH]c4ccccc34)C(=O)NC1=O)cn2CCCN(C)C`: the residual activity in experiment [1] and in experiment [2] was 100% each time.
For `CC(C)n1cnc2c(NCc3ccccc3)nc(NCCCO)nc21`, the figures for the residual activity in experiment [1] and in experiment [2] were 100% and 101%, respectively.
The like results for `Cc1nc2cc3nc(-c4cccs4)cnc3cc2n1C` were, in that order, 114% and 100%.
Consider `CO[C@H]1[C@@H](OC)C[C@H](C)[C@@H](OC)C2=CC(=O)C=C(NC(=O)/C(C)=C/C=C/[C@H](OC)[C@@H](OC(N)=O)/C(C)=C/[C@@H]1C)C2=O`, for which the residual activity in experiment [9] was determined as 95%; in experiment [10], 106%; in experiment [1] it was 110%; in experiment [2] it was 99%.
On to `COc1ccc(Cl)cc1NC(=O)Nc1cc(C)nc2ccccc12`, for which the residual activity in experiment [1] is 95%; in [2] it was 85%.
As for `CN[C@@H]1C[C@H]2O[C@@](C)([C@@H]1OC)n1c3ccccc3c3c4c(c5c6ccccc6n2c5c31)C(=O)NC4`, the residual activity is 81% in experiment [9], 79% in experiment [10], 97% in [11] and 89% in experiment [12].
In the case of `C[S+]([O-])c1ccc(-c2nc(-c3ccc(F)cc3)c(-c3ccncc3)[nH]2)cc1` (centres undefined), the residual activity in [3] stood at 107%; in experiment [5], 80%; in experiment [13] it was 108%; in experiment [6] it was 97%; in [14], 107%; in experiment [7], 96%. Besides, the residual activity is 114% in [15]; 113% in experiment [16]; 114% in experiment [1]; 86% in [2]; 111% in experiment [17]; 96% in [18]. Also, the residual activity in experiment [8] came out at 124%.
On to `O=C1Nc2cc(Br)ccc2/C1=C1/Nc2ccccc2/C1=N\O`, for which the residual activity was 95% in experiment [1] and 94% in [2].
The matching figures for `O=C(CCCc1ccc(-c2ccccc2F)cc1)Nc1ccc(O)cc1`: 101% and 100%.
The like results for `O=C1NC(=O)c2cc(Nc3ccc(F)cc3)c(Nc3ccc(F)cc3)cc21` were, in that order, 99% and 82%.
With `O=C(Nc1cccc(Nc2nccc(Nc3cccc(C(F)(F)F)c3)n2)c1)C1CC1`, the residual activity was determined as 98% in experiment [1] and 95% in experiment [2].
In the case of `CC(=O)c1ccc(N2CCOCC2)cc1O`, the residual activity in [1] came out at 110%; in experiment [2] it was 102%.
The matching figures for `Nc1ccc2ncnc(NCCc3ccc(Oc4ccccc4)cc3)c2c1`: 107% and 108%.
For `Nc1nc(Nc2ccc(S(N)(=O)=O)cc2)nn1C(=S)Nc1c(F)cccc1F`, the residual activity in [1] is 56%; in experiment [2], 69%.
Regarding `O=C1NC(=O)/C(=C\c2ccc3nccnc3c2)S1`, the residual activity was found to be 100% in experiment [1] and 61% in [2].
In the case of `NC(=O)Nc1sc(-c2ccc(F)cc2)cc1C(N)=O`, the residual activity stood at 90% in experiment [1] and 82% in experiment [2].
The matching figures for `O=C1Nc2ccc(Br)cc2/C1=C\c1cc2c([nH]1)CCCC2`: 115% and 102%.
The matching figures for `CCCC(=O)Oc1ccc2[nH]c(C(=O)c3cc4ccccc4[nH]3)cc2c1`: 96% and 98%.
As to `CC#CC(=O)Nc1cc2c(Nc3ccc(F)c(Cl)c3)ncnc2cn1`, the residual activity in experiment [1] is 103%; in [2] it was 95%.
Regarding `COc1ccc(C(=O)Nc2sc3c(c2C(N)=O)CCCC3)cc1OC`, the residual activity in experiment [1] was 95%; in experiment [2] it was 83%.
The matching figures for `O=C1NC(=O)/C(=C/c2ccc3c(c2)OC(F)(F)O3)S1`: 110% and 113%.
The matching figures for `C[C@@H](N)[C@H]1CC[C@H](C(=O)Nc2ccncc2)CC1`: 111% and 111%.
As to `Nc1ncnc2[nH]nc(Nc3ccc(F)cc3)c12`, the residual activity in [1] was 101%; in [2], 96%.
`Cc1cccc(-c2[nH]c(C(C)(C)C)nc2-c2ccc3c(c2)OCO3)n1`: the residual activity in [1] came out at 104%; in [2], 100%.
For `COc1cc2ncnc(Nc3ccc(Oc4ccccc4)cc3)c2cc1OC`, the residual activity in [1] is 108%; in [2], 101%.
Take `COc1ccc(CNc2nc(N(CCO)CCO)nc3c2ncn3C(C)C)cc1`: the residual activity in [1] worked out at 109%; in experiment [2], 99%.
`Cn1cc(/C=C2\C(=O)Nc3ccc(S(N)(=O)=O)cc32)c2ccccc21`: the residual activity turned out to be 99% in [1] and 104% in experiment [2].
The matching figures for `O=c1cc(N2CCNCC2)oc2c(-c3ccccc3)cccc12`: 92% and 105%.
The like results for `Cn1sc(=O)n(Cc2ccccc2)c1=O` were, in that order, 90% and 97%.
The matching figures for `CN(C)c1ccc(/C=C2\C(=O)Nc3ccccc32)cc1`: 113% and 83%.
Regarding `COc1cc2ncnc(Nc3ccc(O)c(Br)c3)c2cc1OC`, the residual activity in experiment [1] came to 98%; in experiment [2] it was 97%.
Consider `Oc1ccc(Nc2nc(-c3ccc(Cl)cc3)cs2)cc1`, for which the residual activity in experiment [1] is 112%; in [2], 100%.
In the case of `CCOC(=O)c1c(C)[nH]c(/C=C2\C(=O)Nc3ccccc32)c1C`, the residual activity worked out at 99% in experiment [1] and 95% in experiment [2].
